Reference: PubChem BioAssay (NCI)
Compounds without any hit were thinned out: in the full panel of roughly 83,000, 20% have a hit.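 Percent growth is the endpoint: 0 to 100 indicates growth inhibition (40 means 60% inhibition), 0 means no net growth, and negative values indicate cell death.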 Unmarked numbers belong to inactive results. Activity calls are given as the source filed them. Rule for the calls: active = growth percent below 10; inactive = the rest.

How the values were obtained:
Assay in all cases: NCI-60 one-dose screen, 48 h (100 = growth as untreated, 0 = no growth, -100 = all killed)
Conditions in all cases: 10 µM unless noted
SK-MEL-2 melanoma = test system: SK-MEL-2 melanoma
EKVX NSCLC = test system: EKVX NSCLC
SN12C renal = test system: SN12C renal
UO-31 renal = test system: UO-31 renal
TK-10 renal = test system: TK-10 renal
ACHN renal = test system: ACHN renal
CAKI-1 renal = test system: CAKI-1 renal
A498 renal = test system: A498 renal
CCRF-CEM leukemia = test system: CCRF-CEM leukemia
MOLT-4 leukemia = test system: MOLT-4 leukemia

| Compound | growth (SK-MEL-2 melanoma) | growth (EKVX NSCLC) | growth (SN12C renal) | growth (UO-31 renal) | growth (TK-10 renal) | growth (ACHN renal) | growth (CAKI-1 renal) | growth (A498 renal) | growth (CCRF-CEM leukemia) | growth (MOLT-4 leukemia) |
| --- | --- | --- | --- | --- | --- | --- | --- | --- | --- | --- |
| COc1cc(C(=O)Nc2cc3c(cc2Oc2cc(C)cc(C)c2)C(=O)N(C)[C@@H](CC(=O)N(C)O)C(=O)N3)c(Br)c(OC)c1OC | -55.3% (active) | -18.8% (active) | -27.7% (active) | -32.4% (active) | -12.2% (active) | -30% (active) | -5.8% (active) | -56.7% (active) | 2.91% (active) |  |
| Oc1c(Cl)cc(Cl)c(Cl)c1CNCCNCc1c(O)c(Cl)cc(Cl)c1Cl | 18.3% | 22.4% | 36.2% | 0.579% (active) | 39.5% | 8.86% (active) | 9.72% (active) | 51.3% | 4.31% (active) | 10% |
| CCOc1ccc(Nc2nc(-c3ccc4c(c3)NC(=O)CO4)cs2)cc1 | 81.3% | 89% | 78.6% | 63.7% | 85.5% | 52.3% | 108% | 103% | 32.9% | 6.58% (active) |
| COc1cc(NCCCCCNC(C)(C)C)c2ncccc2c1 | 113% | 95.9% | 86.7% | 75.8% | 95.7% | 104% | 78.7% | 103% | 51.8% |  |
| O=C1NN(C(=O)c2ccccc2)C(c2ccc(Cl)c(Cl)c2)=C/C1=C\c1ccc([N+](=O)[O-])cc1 | 100% | 88.3% | 92.3% | 61.9% | 106% | 90.3% | 77.1% | 80.4% | 88.5% |  |
| C[C@H]1[C@H](C)CC[C@]2(C(=O)Nc3ccc4ncccc4c3)CC[C@]3(C)C(=CC[C@@H]4[C@@]5(C)CCCNC(C)(C)[C@@H]5CC[C@]43C)[C@H]12 | 90.5% | 76.6% | -86.1% (active) | -76.5% (active) | 102% | -75.1% (active) | 26.7% | 98.3% | -25.5% (active) | -47.9% (active) |
| CCOC(=O)c1nc2c3ccccc3ccn2c1C(=O)OCC | 112% | 76.9% | 95.4% | 96.4% | 102% | 99.5% | 94.8% | 109% | 96.1% | 95.4% |
| O=C1C=CC(=O)N1c1cccc(Cl)c1 | 116% | 108% | 126% | 104% | 68.2% | 98.4% | 79.4% | 94.6% | 55.4% |  |
| CC1(C)NCCC[C@]2(C)[C@H]3CC[C@@H]4[C@H]5[C@H](C(=O)/C=C/c6ccco6)CC[C@]5(CO)CC[C@@]4(C)[C@]3(C)CC[C@@H]12 | 117% | 101% | 82.1% | 67.3% | 9.01% (active) | 99.6% | 76.1% | 51.3% | 74.6% |  |
| Cc1ccc(-c2nc3ccccn3c2/C=C2/C(=O)Nc3cc(Cl)ccc32)cc1 | 87.7% | 91.9% | 77.5% | 62.5% | 120% | 92.3% | 62.6% | 98.2% | 56.2% | 53.4% |
| COc1cc(-c2cc(-c3ccc(N(C)C)cc3)nc(N3CCOCC3)c2C#N)cc(OC)c1OC | 34.5% | 51.2% | 53.4% | 54.8% | 38.4% | 46.1% | 29.8% | 75.5% | 30.3% |  |
| O=C(/C(=C\c1ccc([N+](=O)[O-])cc1)S(=O)Cc1ccc(F)cc1)c1ccc(F)cc1 (stereo unspecified) | 78% | 84.2% | -43.7% (active) | -39% (active) | 25.8% | -7.56% (active) | 44.3% | 82.2% | 0.265% (active) | 5.93% (active) |
| CCN(CC)CCOc1ccc(NC(=O)C(C(C)C)N2C(=O)/C(=C/c3ccc(Br)cc3)SC2=S)cc1 (stereo unspecified) | 101% | 90% | 73.3% | 74.5% | 95.6% | 62.1% | 81% | 99.5% | -16.7% (active) | 3.96% (active) |
| COc1cc(NC(=O)CSc2nc3ccc(C)cc3c(=O)n2Cc2ccccc2)cc(OC)c1OC | 57.2% | 84.9% | 83.5% | 71.4% | 55.4% | 38% | 82.4% | 14.1% | 94.1% |  |
| COc1cc(/C=C\c2cc(OC)c(OC)c(OC)c2)cc(NC(=O)/C=C/c2cc(OC)c(OC)c(OC)c2)c1OC | 47% | 47.6% | 66.9% | 24.9% | 71.3% | 52.7% | 22.7% | 41.5% | 25.8% | 30.9% |
| NS(=O)(=O)c1ccc(CCN2C(=O)c3cc(Cl)c(Cl)cc3C2=O)cc1 | 96.5% | 103% | 107% | 93% | 88.5% | 105% | 96.6% | 104% | 98% | 92.4% |
| Cn1cc(-c2nc(-c3c[nH]c4c(Cl)nccc34)cs2)c2cc(F)ccc21 | 95.6% | 94.2% | 98.6% | 103% | 95% | 114% | 99.2% | 83.2% | 97.8% |  |
| Cc1nc2sccn2c1-c1nc2sccn2c1/C=C1/C(=O)Nc2ccccc21 | 61% | 56.6% | 65.6% | 39.6% | 70.9% | 41.5% | 2.29% (active) | 5.72% (active) | 35% |  |
| O=C1Nc2ccccc2/C1=C\c1c(-c2ccccc2)nc2ccccn12 | 52.5% | 53.1% | 46.1% | 48.2% | 84.4% | 40.9% | 39.2% | 28.6% | 37.9% | 9.8% (active) |
| O=Cc1ccc(-c2cn3ccnc3c(-c3ccc4ncn(Cc5ccccc5)c4c3)n2)cc1 | 72.2% | 79.1% | 79.3% | 17.8% | 99.3% | 88.4% | 63.4% | 88.8% | 22.1% | 41.3% |
| CC(C)N1C(=O)S/C(=C2/SC(=O)N(C(C)C)C2=O)C1=O | 98.7% | 85.5% | 94.8% | 87.7% | 89.9% | 102% | 98.8% | 89.5% | 38.9% | 99.4% |
| CCOC(=O)c1cc(C(=O)c2cc(OC)cc(OC)c2)n2ccc3ccccc3c12 | 102% | 94.8% | 81.2% | 95.3% | 99.8% | 84.2% | 84.5% | 89.3% | 102% | 104% |
| C=C1C(=O)O[C@H]2[C@H]1CC/C(CNS(=O)(=O)c1cccc3ccccc13)=C\CC[C@@]1(C)O[C@@H]21 | 59.4% | 59.4% | 11.9% | 21.9% | 8.61% (active) | 3.67% (active) | 34.5% | 70.9% | 1.32% (active) | 6.51% (active) |
| COc1ccc(-c2nc3sccn3c2/C=C/C(=O)c2ccc3c(c2)OCO3)cc1 | 87.4% | 85.4% | 86.1% | 73.5% | 119% | 73.3% | 78.3% | 113% | 18.3% | 37.3% |
| O=C(/C(=C/c1ccc([N+](=O)[O-])cc1)SCc1ccc(F)cc1)c1ccc(F)cc1 | 90.4% | 101% | 82.4% | 54.3% | 79.4% | 91.1% | 75.2% | 79.4% | 7.75% (active) | 21.9% |
